Compounds with a hit are over-represented: about 0.82% of the library has one in this group of screens.
PrPC surface inh – reduces human prion protein on the cell surface. P04156. cell surface PrPC, TR-FRET read-out. inhibition, % at 13.8 µM. 370,000 tested, 0.43% active; in the data active means inhibition above about 24%; further: 0% = median of the test wells and 100% = reference compound wells
TcdB inh – blocks C. difficile toxin B glycohydrolase activity; TcdB glycohydrolase enzymatic assay, plate reader; inhibition, % at 9.99 µM; 350,000 tested, 0.24% active; in the data active means inhibition above about 10%
DUSP3 inh – inhibitors of human VHR1 phosphatase (DUSP3); inhibition, % at 13.3 µM; recombinant VHR phosphatase, pNPP absorbance; 290,000 tested, 0.52% active; AID 1654; in the data active means inhibition above about 50%
PrPC TRFRET cf – confirmation of inhibitors of cell surface human prion protein; cell surface PrPC level, TR-FRET; inhibition, % at 13.8 µM; AID 743200; shares compounds with PrPC surface inh; 1,500 tested, 65% active; in the data active means inhibition above about 25%
LD9 cytotox – LD9 cell cytotoxicity, PrPc inhibitor counter-screen | 1,500 tested, 29% active | LD9 cells cytotoxicity, luminescence viability | inhibition, % at 13.8 µM | shares compounds with PrPC surface inh; in the data active means inhibition above about 9.5%
* marks the source's active call; other numbers are inactive results.

Screening CS(=O)(=O)Nc1ccc2c(c1)[C@H]1C[C@@H](CC(=O)N3CCc4ccccc4C3)O[C@H](CO)[C@H]1O2 returned TcdB inh 0.7.
CCOC(=O)N1CCC(NC(=O)CN2C(=O)CSc3nc(C)cc(C)c32)CC1 was read as PrPC surface inh -8.4, TcdB inh 0.0 and DUSP3 inh 12.4.
For C/C=C/c1ccc([C@H]2[C@H](CO)N(C(C)=O)C23CN(C(=O)c2ccncc2)C3)cc1 the results were TcdB inh 0.3.
CCN(CC)C(=O)Cn1cc(C(=O)C(=O)N2CCCc3ccccc32)c2ccccc21 was read as PrPC surface inh -3.4, TcdB inh 4.8 and DUSP3 inh -16.0.
Screening Cc1cc2cc(CNS(=O)(=O)c3ccc4ccccc4c3)ccc2n1C returned PrPC surface inh 43.2*, TcdB inh 0.9, DUSP3 inh 2.4, PrPC TRFRET cf 37.0* and LD9 cytotox 3.3.
For NC(=O)c1nn(-c2cccc(Cl)c2)c(=O)cc1O the results were PrPC surface inh 48.9*, DUSP3 inh 16.4, PrPC TRFRET cf 48.7* and LD9 cytotox -7.6.
For O=C(O)c1cc(-c2cccnc2)nc2ccc(Br)cc12 the results were PrPC surface inh 44.8*, TcdB inh 1.4, DUSP3 inh 18.4, PrPC TRFRET cf 61.2* and LD9 cytotox -5.8.
COc1ccc2c3c(n(C)c2c1)[C@H](CO)N(C(=O)Nc1ccc(F)cc1)CC31CN(C(=O)c2ccccc2F)C1 was read as TcdB inh 0.6.
Screening Cc1cccc2c(=O)c(-c3ccc4c(c3)OCO4)c(NC(=O)c3ccco3)oc12 returned PrPC surface inh 63.5*, TcdB inh 0.8, DUSP3 inh 5.7, PrPC TRFRET cf 66.5* and LD9 cytotox -6.8.
O=C(COC(=O)CSc1ccc2ccccc2c1)NC1CC1 was read as PrPC surface inh 15.1 and DUSP3 inh 9.1.
Screening C/C=C/c1ccccc1[C@@H]1[C@@H](CO)N(C(=O)Cc2ccccn2)[C@H]1C#N returned TcdB inh 1.1.
For CCC(=O)N1[C@H](CO)[C@@H](c2ccccc2)[C@H]1CN(C(C)C)S(C)(=O)=O the results were TcdB inh -0.9.
`COc1ccc(/C=N\Nc2ccccn2)c(OC)c1` gave PrPC surface inh 5.0, TcdB inh -0.2 and DUSP3 inh 12.7.
`CC(C)NC(=O)N(C)C[C@H]1Oc2ccc(NC(=O)CCCCCC(=O)Nc3ccccc3N)cc2C(=O)N([C@H](C)CO)C[C@H]1C` gave TcdB inh -0.6.
`C/C=C/c1ccc([C@H]2[C@H](CO)N(C(=O)c3cnccn3)C23CN(C(=O)CC)C3)cc1` gave TcdB inh 1.2.
COC(=O)C1=C(C(=O)OC)[C@@]2([C@@H](Cc3ccc(C)cc3)Nc3ccccc3)C=C[C@@H]1O2 was read as PrPC surface inh 66.9*, PrPC TRFRET cf 14.3 and LD9 cytotox 98.4*.
Screening O=C1NC[C@H](CCCCN2C[C@H](Cc3ccc(O)cc3)N(CC3CCCCC3)C(=O)C2=O)N(CC2CCCCC2)C1=O returned PrPC surface inh 25.4*, TcdB inh 0.0, PrPC TRFRET cf 23.9 and LD9 cytotox -0.9.
`CCOc1ccc(NC(=O)CCSc2ccc(C)cc2)cc1` gave PrPC surface inh 9.5 and DUSP3 inh 25.3.
For O=C(C[C@H]1C=C[C@H](NC(=O)Nc2ccc(F)cc2)[C@H](CO)O1)NCc1cccc(F)c1 the results were TcdB inh -0.3.
CC(C)NC(=O)N(C)C[C@H]1Oc2c(NC(=O)CCCCCC(=O)Nc3ccccc3N)cccc2C(=O)N([C@@H](C)CO)C[C@@H]1C was read as TcdB inh -0.2.
Screening O=C(COC(=O)CSc1ccc2ccccc2c1Br)NC1CC1 returned PrPC surface inh 56.1*, TcdB inh 1.8, DUSP3 inh 22.3, PrPC TRFRET cf 79.3* and LD9 cytotox -6.5.
For NS(=O)(=O)c1ccc(NC(=O)CSc2ncccn2)cc1 the results were PrPC surface inh 4.8, TcdB inh -0.6 and DUSP3 inh -6.7.
For O=C(N/N=C/c1cccc(O)c1)c1ccc(NC(=O)C2CCCCC2)cc1 the results were PrPC surface inh 1.1, TcdB inh -0.2 and DUSP3 inh 1.1.
For Cc1ccc(S(=O)(=O)n2c(N)nc3ccccc32)cc1 the results were PrPC surface inh 3.0, TcdB inh 0.8 and DUSP3 inh -0.5.
CCC(Sc1ccc2nnc(-c3ccc(F)cc3)n2n1)C(=O)O (configuration not stated) was read as PrPC surface inh 38.0*, DUSP3 inh 18.6, PrPC TRFRET cf 57.7* and LD9 cytotox -7.6.
For O=C(N/N=C/c1ccc(O)cc1O)c1ccc(NC(=O)C2CCCCC2)cc1 the results were PrPC surface inh 34.2*, TcdB inh -0.1, DUSP3 inh 2.3, PrPC TRFRET cf 36.8* and LD9 cytotox -4.9.
Screening O=C1CCCN1C(=O)CSc1ccc2ccccc2n1 returned PrPC surface inh 41.4*, TcdB inh -0.3, PrPC TRFRET cf 52.2* and LD9 cytotox 0.6.
Screening CC=Cc1ccc2n(c1=O)C[C@H]1[C@H](CO)[C@@H](C(=O)NCc3ccc4c(c3)OCO4)[C@@H]2N1C(=O)C1CC1 (mixture of isomers) returned TcdB inh -4.6.
`O=c1c2ccccc2nc2n1C(CSCc1ccc(Cl)cc1)CS2` (configuration not stated) gave PrPC surface inh 25.6*, DUSP3 inh 16.8, PrPC TRFRET cf 17.9 and LD9 cytotox 14.0*.
Screening NC(=O)c1ccc[n+](CC(=O)c2ccc(NC(=O)c3ccccc3)cc2)c1 returned PrPC surface inh -1.5, TcdB inh -0.8 and DUSP3 inh -1.6.
For C[C@@H]1CN([C@@H](C)CO)C(=O)c2cc(NS(=O)(=O)c3cn(C)cn3)ccc2O[C@H]1CN(C)C(=O)Nc1ccc(C(F)(F)F)cc1 the results were TcdB inh -0.4.
For CC=Cc1ccc2n(c1=O)C[C@H]1[C@H](CO)[C@@H](C(=O)NCCC)N(C(=O)CC)[C@@H]21 (mixture of isomers) the results were TcdB inh 0.9.
COCc1cc(C)nc(SCc2ccc([N+](=O)[O-])cc2)c1C#N was read as PrPC surface inh -0.5, TcdB inh -0.1 and DUSP3 inh 4.1.
For O=C1NC[C@@H](CCCCN2C[C@H](Cc3ccc(O)cc3)N(CC3CCCCC3)C(=O)C2=O)N(Cc2ccccc2)C1=O the results were PrPC surface inh 9.6 and TcdB inh -0.5.
Screening N#Cc1ccccc1NC(=O)CSc1nnc(-c2ccc(F)cc2)n1-c1ccccc1 returned PrPC surface inh 37.5*, DUSP3 inh 4.8, PrPC TRFRET cf 28.8* and LD9 cytotox 1.8.
C[C@H]1CN([C@@H](C)CO)C(=O)c2cc(NC(=O)CCCCCC(=O)Nc3ccccc3N)ccc2O[C@@H]1CN(C)S(=O)(=O)c1ccc(F)cc1 was read as TcdB inh -2.0.
Screening Cc1ccc(OCc2cc(C(=O)NCc3cn4ccccc4n3)no2)cc1C returned PrPC surface inh 43.1*, TcdB inh 0.0, DUSP3 inh -2.4, PrPC TRFRET cf 39.3* and LD9 cytotox -5.4.
CNC[C@H]1Oc2cc(C#CCN(C)C)ccc2S(=O)(=O)N([C@H](C)CO)C[C@@H]1C was read as TcdB inh -1.5.

Screening results (PubChem)
